# According to PubChem BioAssay (Tox21):
# Values joined by “and” are separate entries in the source; they are usually repeats but may differ in a detail not shown here. Equal values may be shown once. Records with an inconclusive call do not appear. Entries that show only a call come without a potency. Where a structure was tested more than once in an assay, its records may differ in their call. Active and inactive are the calls of the source. Unless noted, calls follow the shape of the dose curve; as a rule, active = well fitted curve in the direction sought with a large enough effect in the repeat runs; inconclusive = weak or mixed curves; inactive = no such curve, though single readings can be large; an effect the other way counts as inactive or inconclusive.
# Tested on: not listed separately
# Test: qHTS assay to identify small molecule agonists of the estrogen related receptor (ERR) signaling pathway (AID 1224820)
# Conditions: ERR reporter cell line, luciferase agonist mode; series mostly up to 46.1 µM; activation: at the top concentration
# Method in brief: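 Luminescence readout (One-Glo, 30 min RT) from NTP-supplied ERR cell line exposed to compounds for 18 h at 37 C. Cells seeded 2,000 per well and pre-incubated 6 h before pin-tool compound transfer.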
row,SMILES,activation
1,O=c1n(CCCN2CCN(c3cccc(Cl)c3)CC2)nc2ccccn12,-15.4% (inactive)

# Tested on: estrogen-related receptor alpha (ERRalpha) with PGC-1alpha coactivator, human
# Test: qHTS assay to identify small molecule antagonists of the estrogen related receptor signaling pathway with the pleiotropic PPARgamma coactivator (PGC) (AID 1224821; calls by dose curve;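 also: lower luminescence signal means antagonism of PGC/ERR signalling; nearly all actives have a fitted effect of over 50% in size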)
# Conditions: ERR/PGC reporter cell line, luciferase, antagonist mode; series mostly up to 46.1 µM; activity change, negative = inhibition: at the top concentration
# Method in brief: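 PGC/ERR reporter cells; 6 h pre-incubation 37 C/5% CO2; pin-tool compound in DMSO, 18 h 37 C; One-Glo added, 30 min RT; luminescence read. qHTS antagonist mode.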
row,SMILES,"activity change, negative = inhibition"
1,CN=C(NC#N)NCCSCc1nc[nH]c1C,-8.67% (inactive)
2,Nc1nc(N)c2nc(-c3ccccc3)c(N)nc2n1,82.1% (inactive)
3,CC(CN1c2ccccc2Sc2ccccc21)N(C)C (configuration not stated),43.3% (inactive)

# Tested on: not listed separately
# Test: qHTS assay to identify small molecule antagonists of the estrogen related receptor signaling pathway with the pleiotropic PPARgamma coactivator (PGC) cell viability counter screen (AID 1224822;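 also: viability read after 17.5 h compound exposure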)
# Conditions: ERR/PGC reporter cell line viability counter screen; series mostly up to 46.1 µM; viability change, negative = cytotoxic: at the top concentration
# Method in brief: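 Cytotoxicity in the PGC/ERR cell line is assessed with CellTiter-Fluor, read as fluorescence intensity 30 min after reagent addition, following 17.5 h compound treatment at 37 C.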
row,SMILES,"viability change, negative = cytotoxic"
1,CN=C(NC#N)NCCSCc1nc[nH]c1C,9.72% (inactive)
2,CN1Cc2c(N)cccc2C(c2ccccc2)C1 (configuration not stated),9.46% (inactive)
3,Nc1nc(N)c2nc(-c3ccccc3)c(N)nc2n1,21.6% (inactive)
4,CC(CN1c2ccccc2Sc2ccccc21)N(C)C (configuration not stated),-25.2% (inactive)
5,O=c1n(CCCN2CCN(c3cccc(Cl)c3)CC2)nc2ccccn12,-7.37% (inactive)

# Tested on: not listed separately
# Test: qHTS assay to identify small molecule antagonists of the estrogen related receptor (ERR) signaling pathway from Tox21 library - cell viability counter screen (AID 1224834); also: nearly all actives have a fitted effect of over 30% in size; also: potency is read from the fitted curve at half-maximal effect
# Conditions: ERR reporter cells viability, CellTiter-Fluor, 17.5 h; series mostly up to 92.4 µM; viability change, negative = cytotoxic: at the top concentration
# Method in brief: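 Compounds in DMSO were pinned onto ERR cells that had been incubated for 6 h, and the plates were held at 37 C for 17.5 h. CellTiter-Fluor reagent was then added and fluorescence was measured after 30 min.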
SMILES,Potency,"viability change, negative = cytotoxic"
Nc1cccc(C(F)(F)F)c1,inactive,–
CO[Si](CCCNCCN)(OC)OC,inactive,–
CC(COCC(C)OC(=O)c1ccccc1)OC(=O)c1ccccc1 (configuration not stated),inactive,–
C=C(C)CC(C)(C)C,inactive,–
CC(=O)OC[C@H]1O[C@@](COC(C)=O)(O[C@H]2O[C@H](COC(C)=O)[C@@H](OC(C)=O)[C@H](OC(C)=O)[C@H]2OC(C)=O)[C@@H](OC(C)=O)[C@@H]1OC(C)=O,inactive,–
Nc1cccc(N)n1,inactive,–
Cc1cc(C)c(O)c(C)c1,inactive,–
NC1CCCCC1N (configuration not stated),inactive,–
OCCOCCOCCOCCOCCO,inactive,–
NC(=O)NC(N)=O,inactive,–
COC(=O)CCCCC(=O)OC,inactive,–
OC[C@H]1O[C@@H](Oc2ccc(O)cc2)[C@H](O)[C@@H](O)[C@@H]1O,inactive,–
Oc1ccc(Cc2ccccc2O)cc1,–,-8.18% (inactive)
C[n+]1ccn(CCO)c1,inactive,–
CN=C(NC#N)NCCSCc1nc[nH]c1C,inactive,–
Brc1ccc(Oc2ccc(Br)cc2)cc1,inactive,–
CCCCCNCCCCC,inactive,–
CN1Cc2c(N)cccc2C(c2ccccc2)C1 (configuration not stated),inactive,–
CC/C(C)=N/O,inactive,–

SMILES,Potency,"viability change, negative = cytotoxic"
CCCOC(=O)NCCCN(C)C,inactive,–
OC1CCCCC1,inactive,–
C[Si](C)(C)N[Si](C)(C)C,inactive,–
Nc1nc(N)c2nc(-c3ccccc3)c(N)nc2n1,–,-7.09% [at 42.5 µM] (inactive)
CCCCCCCCO,inactive,–
N#CCC(=O)O,inactive,–
CN1CCCC1=O,inactive,–
OCC(O)CS (configuration not stated),inactive,–
O=[N+]([O-])c1ccccc1C(F)(F)F,inactive,–
CC(C=O)Cc1ccc(C(C)(C)C)cc1 (configuration not stated),inactive,–
CC1=CC(=O)CC(C)(C)C1,22.3 µM (active) and inactive,–
Cc1ccncc1,inactive,–
CC(CN1c2ccccc2Sc2ccccc21)N(C)C (configuration not stated),69.3 µM (active) and 61.1 µM (active),–
CCCCCCCCC(=O)O,inactive,–
CC(=O)C(C)C,inactive,–
Cc1cc(CC(=O)O)n(C)c1C(=O)c1ccc(Cl)cc1,inactive,–
Cc1ccc(C)c(S(=O)(=O)O)c1,inactive,–
C=C(CC(=O)O)C(=O)O,inactive,–
O=c1n(CCCN2CCN(c3cccc(Cl)c3)CC2)nc2ccccn12,inactive,–
